Experimental data: the supplement of paper PMC3334620
Over roughly 33,000 sequences, “E-score (-0.5 to 0.5)” has its median near -0.053; the highest 2% begin near 0.37. What follows is part of a selection rich in the highest values, with near analogues and random picks from the rest.

These sequences were tested against Hap1 (UniProt P0CE41) (assay: PBM E-score (8-mer binding enrichment) (E-score (-0.5 to 0.5)); higher = stronger / more preferred TF binding). Conditions: protein concentration: 200 nM; construct: GST-DNA-binding domain.
Description: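 Universal 'all 10-mer' protein binding microarrays (Agilent AMADID 015681) probed with GST-tagged S. cerevisiae TFs (full-length or DBD) made by in vitro transcription/translation (PURExpress), about 100-200 nM. Bound TF was detected with fluorescent anti-GST. Each ungapped 8-mer (which stands for itself and its reverse complement) is scored by the PBM enrichment score (E-score), a modified Wilcoxon-Mann-Whitney statistic from -0.5 to +0.5, computed with the Universal PBM Analysis Suite. Scale: above 0.35 generally sequence-specific binding.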

Chain of UniProt P0CE41 (P0CE41 whole entry, the tested form may be a part): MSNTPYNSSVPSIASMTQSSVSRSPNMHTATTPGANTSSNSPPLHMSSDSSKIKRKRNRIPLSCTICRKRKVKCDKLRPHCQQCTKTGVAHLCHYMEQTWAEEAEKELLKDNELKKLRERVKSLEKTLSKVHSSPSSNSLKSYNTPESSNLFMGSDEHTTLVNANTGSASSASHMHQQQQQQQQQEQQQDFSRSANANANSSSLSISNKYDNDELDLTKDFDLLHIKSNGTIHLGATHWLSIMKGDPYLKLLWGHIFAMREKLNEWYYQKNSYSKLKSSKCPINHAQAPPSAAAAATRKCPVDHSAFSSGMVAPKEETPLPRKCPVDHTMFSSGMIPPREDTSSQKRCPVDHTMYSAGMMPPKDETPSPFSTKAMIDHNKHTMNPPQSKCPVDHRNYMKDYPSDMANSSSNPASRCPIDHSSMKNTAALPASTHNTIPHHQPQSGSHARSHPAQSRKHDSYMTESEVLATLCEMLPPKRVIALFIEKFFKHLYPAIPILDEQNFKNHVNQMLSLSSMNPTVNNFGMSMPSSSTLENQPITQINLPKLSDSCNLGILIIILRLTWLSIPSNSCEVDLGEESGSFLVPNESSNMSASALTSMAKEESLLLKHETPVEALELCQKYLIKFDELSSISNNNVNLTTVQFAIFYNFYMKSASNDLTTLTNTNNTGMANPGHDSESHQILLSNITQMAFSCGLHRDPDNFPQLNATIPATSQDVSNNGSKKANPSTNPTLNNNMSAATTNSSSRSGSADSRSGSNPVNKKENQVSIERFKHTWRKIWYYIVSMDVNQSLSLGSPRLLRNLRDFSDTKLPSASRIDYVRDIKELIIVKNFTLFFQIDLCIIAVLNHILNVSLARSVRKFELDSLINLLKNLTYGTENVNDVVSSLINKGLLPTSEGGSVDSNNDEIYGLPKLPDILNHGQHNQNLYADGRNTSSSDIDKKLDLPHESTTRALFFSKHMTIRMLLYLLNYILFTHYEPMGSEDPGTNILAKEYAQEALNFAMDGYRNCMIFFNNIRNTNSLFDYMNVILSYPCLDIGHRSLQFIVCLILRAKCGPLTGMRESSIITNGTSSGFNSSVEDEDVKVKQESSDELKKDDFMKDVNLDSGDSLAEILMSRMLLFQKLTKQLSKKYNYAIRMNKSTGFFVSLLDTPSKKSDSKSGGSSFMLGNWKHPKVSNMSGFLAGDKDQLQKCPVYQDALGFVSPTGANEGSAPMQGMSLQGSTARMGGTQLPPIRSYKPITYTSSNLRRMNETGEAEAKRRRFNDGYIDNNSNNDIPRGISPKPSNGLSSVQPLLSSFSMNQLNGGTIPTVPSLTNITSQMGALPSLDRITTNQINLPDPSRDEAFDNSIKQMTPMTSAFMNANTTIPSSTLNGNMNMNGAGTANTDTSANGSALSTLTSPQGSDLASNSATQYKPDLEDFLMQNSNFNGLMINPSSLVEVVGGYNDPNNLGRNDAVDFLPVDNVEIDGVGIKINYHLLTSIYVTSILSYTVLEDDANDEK

Row | Sequence | PBM E-score
1 | AACCCCCG | 0.262
2 | AGGTATTA | 0.0089
3 | TATCAGAA | 0.0826
4 | AGATACAC | -0.0669
5 | ATCGAATG | -0.076
6 | GCCCCGAA | 0.333
7 | TCCCCGAA | 0.335
8 | CAGCGGAG | 0.245
9 | CGTTCGGC | 0.291
10 | TACGATAA | 0.0399
11 | ACCCAACG | -0.0503
12 | CTCTCGGC | 0.318
13 | AGGGGGAC | -0.213
14 | AGAGCTGC | -0.128
15 | CATGTCTC | 0.131
16 | ACACGGAT | 0.209
17 | AAGTCGGG | 0.153
18 | ACCGGAAG | 0.333
19 | AGCGCCGA | 0.372
20 | GCCAAGTA | -0.218
21 | ACGAACAT | 0.0579
22 | CATCTTTC | -0.224
23 | CCGGTATA | 0.425
24 | ACGATAAC | 0.0651
25 | ACGGATAA | 0.282

Row | Sequence | PBM E-score
26 | AACCAGCG | 0.0362
27 | ATTGGTTA | -0.094
28 | GGGCTATA | -0.0464
29 | CGGTATTC | 0.304
30 | TCACGGGA | 0.0121
31 | GATCCGAA | 0.379
32 | CATCCCGG | 0.312
33 | GGCCGAAA | 0.405
34 | AATTCCGT | 0.414
35 | ACTAGGTC | -0.0578
36 | ATCAAGCG | 0.0373
37 | GCCCGAAA | 0.342
38 | AGAGGGGA | -0.0354
39 | GTCGGGGA | 0.301
40 | GGCCGATA | 0.457
41 | AAGATGGG | -0.126
42 | CATCCGGA | 0.423
43 | GAGCGTGA | -0.183
44 | AGATCGGC | 0.267
45 | CAAGTGTC | -0.197
46 | GCCGAAAA | 0.345
47 | AATGGGCC | 0.0191
48 | GCGGATTA | 0.189
49 | GGAATTAA | 0.419
50 | ATAACCGA | 0.386

Row | Sequence | PBM E-score
51 | TCGATAAA | 0.146
52 | ACGGACGG | 0.244
53 | CAAATTGA | -0.173
54 | CGCCGAGA | 0.37
55 | GACAATGA | -0.102
56 | CGGGCTTC | 0.307
57 | ACGATAGG | 0.0214
58 | AAAGTCCA | -0.0824
59 | AACCGGTA | 0.331
60 | CGGCGGAA | 0.396
61 | AGTCCGAA | 0.416
62 | ATAGCCCG | 0.173
63 | ACGGCCCA | 0.141
64 | CACCGGAA | 0.398
65 | CCCAATTC | -0.135
66 | AGACCGAC | 0.346
67 | CGATCGGA | 0.354
68 | ATTACCGG | 0.434
69 | CCCGGAAC | 0.31
70 | ATATTTCA | -0.15
71 | CAAACGGA | 0.324
72 | CGGAACTA | 0.436
73 | GCAAGGAC | -0.115
74 | AACCGGCC | 0.344
75 | GTACCGAA | 0.0413

Row | Sequence | PBM E-score
76 | CGCGGAGC | 0.274
77 | AAGGACAG | -0.182
78 | AGACCGGA | 0.334
79 | CATATGGG | 0.0423
80 | ACCGATAG | 0.373
81 | ACAAGGGC | -0.112
82 | AGTCCCTC | -0.175
83 | CACCGGCA | 0.201
84 | GTAACGGA | 0.401
85 | ACGGACCG | 0.328
86 | CCCGGCAA | 0.401
87 | ATCTCCAG | 0.0473
88 | AACTCCGC | 0.389
89 | ACTCAGGA | -0.123
90 | CTCCGATC | 0.311
91 | TACTGGGA | -0.0481
92 | ACGTTATC | 0.17
93 | ACGCCCGT | 0.251
94 | GCCCGGCA | 0.25
95 | ACCCGGTG | 0.249
96 | ACTCCCAG | -0.0473
97 | TACCATGA | -0.347
98 | AGCAACTA | -0.0755
99 | ATCACGGA | 0.352
100 | CGCCCGAG | 0.396

Row | Sequence | PBM E-score
101 | AAGTGGCG | -0.0765
102 | ACGCCCGA | 0.371
103 | CCGGAGAA | 0.428
104 | CGGACCAC | 0.279
105 | TCCGCCGA | 0.425
106 | ATTCGGCC | 0.375
107 | TCTCAGCA | -0.326
108 | CCGAAAAG | 0.311
109 | AATGTCCT | -0.144
110 | ATAACTCC | 0.4
111 | GATTCGGA | 0.299
112 | AGGTCCAG | -0.0779
113 | AACCTATC | -0.00501
114 | CACCGGGA | 0.261
115 | AGCCGAGA | 0.267
116 | TCCCCGGA | 0.377
117 | ATGTTAGA | -0.336
118 | CTGATATC | 0.26
119 | ACCGACGT | 0.185
120 | CCGTTGCC | 0.299
121 | GGGTGGAC | 0.132
122 | CTCTCATC | -0.159
123 | GGCACGCC | -0.0738
124 | CACGATAG | -0.138
125 | CAAATAAG | 0.0685

Row | Sequence | PBM E-score
126 | CCAAATTC | -0.0397
127 | CTACTCCA | -0.0772
128 | GGGAGTAA | 0.147
129 | CCGGACAC | 0.351
130 | ATGGGTGA | -0.0877
131 | ATTGAACC | -0.0801
132 | ATGCCTTG | -0.2
133 | CACCGAGA | 0.259
134 | CATTACCG | 0.198
135 | GAGCGGAA | 0.248
136 | CCTTCGGC | 0.27
137 | AATCCCCG | 0.403
138 | AAATCCCA | -0.0185
139 | ATTCCCGC | 0.318
140 | GGCCGGAA | 0.363
141 | CCTATCAG | -0.147
142 | CCACCGGG | 0.34
143 | ACCGGGCC | 0.373
144 | ATATCGGC | 0.455
145 | AATTCGAG | -0.267
146 | GCGATAGC | 0.00865
147 | CGGCGCAC | 0.259
148 | GCACGGAA | 0.215
149 | AATATCGC | 0.314
150 | AAATCCCT | -0.166

Row | Sequence | PBM E-score
151 | GAAACCGA | 0.274
152 | AAAACCCT | -0.0696
153 | TCGGAACA | 0.349
154 | AACGGACT | 0.337
155 | TCGAGAAA | -0.271
156 | ACCCCGAT | 0.416
157 | AAAAGGAA | 0.0913
158 | CGGCCCGA | 0.398
159 | CAATCCGC | 0.191
160 | GCTACGCC | -0.0393
161 | CCGCGGAA | 0.317
162 | ACATTGAC | -0.114
163 | AACACCGG | 0.409
164 | AACTCCCT | -0.0179
165 | CGGAAAAC | 0.346
166 | GCCACTAC | -0.042
167 | CCCCACTC | -0.186
168 | TATTCCGA | 0.357
169 | GCGACCGA | 0.253
170 | AGTATGTA | -0.162
171 | ATCGCCCA | -0.0821
172 | GCCTTTTA | -0.0799
